Shown are actives, neighbours in structure and some others; about 2.8% of the full set was active somewhere.
PI5P4K alpha inh: inhibitors of human PI5P4K alpha; P48426; PI5P4Kalpha enzyme, ADP-Glo luminescence, 60 min; hits give low values; max response, %; actives 1.2% (n = 330,000); AID 652105; active means max response of -50% or lower; inconclusive means between -30% and -50%; inactive means -30% or higher; further: value at the top dose of about 77 µM; on the % scale 0 is the no-effect control and ±100 the full control effect
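Single end-point luminescence (ADP-Glo) quantified ADP from PI5P4Kalpha turnover; ATP 5 microM final, 1 h at RT, 0.1% CHAPS and 0.28 mM EGTA in HEPES pH 7.4.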
POLH inh: inhibitors of human DNA polymerase eta | actives 1.2% (n = 390,000) | Potency, µM (doses to about 114 µM), inactives show at the top dose activity change, negative = inhibition, actives largely listed as inhibitors | recombinant Pol eta, fluorescent DNA replication assay | AID 588591; further: potency means the concentration at half of the fitted maximal effect; on the % scale 0 is the no-effect control and ±100 the full control effect
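Pol eta at 10 nM preincubated with compounds 15 min at room temperature; reaction started with fluorescent substrate (50 nM final) and read kinetically at 0 and 10 min.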
Pol kappa inh: blocks human DNA polymerase kappa activity; Q9UBT6; purified Pol kappa, fluorescent DNA synthesis assay, 10 min; Potency, µM (top dose mostly 107 µM), inactives show at the top dose activity, negative = inhibition, most hits filed as inhibitors; actives 0.53% (n = 400,000); further: potency means the concentration at half of the fitted maximal effect; on the % scale 0 is the no-effect control and ±100 the full control effect
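Kinetic fluorescence screen: compound preincubated 15 min RT with 10 nM enzyme; 50 nM substrate (final) initiates; reads at 0/10 min.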
Pol iota inh: blocks human DNA polymerase iota activity; Q9UNA4; actives 1% (n = 390,000); Pol iota fluorescent replication assay, 10 min; Potency, µM (doses to about 115 µM), for the others: at the top dose activity, negative = inhibition, hits mostly inhibitors; AID 588590; further: potency means the concentration at half of the fitted maximal effect
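Fluorescent replication assay read twice, at 0 min and 10 min after adding 50 nM (final) substrate. Enzyme (10 nM) and compounds were first incubated 15 min at room temperature; enzyme-free buffer wells were negative controls.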
Pol beta inh: inhibitors of human DNA polymerase beta | P06746 | Pol beta primer extension/strand displacement, fluorescence kinetic | AID 485314 | Potency, µM (doses to about 114 µM), inactives show at the highest dose activity change, negative = inhibition, actives largely listed as inhibitors | actives 1.3% (n = 340,000); further: potency means the concentration at half of the fitted maximal effect; on the % scale 0 is the no-effect control and ±100 the full control effect
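Preincubation: enzyme (10 nM) with compound, 15 min, RT. Reaction: substrate added to 50 nM final. Reads: 0 and 10 min. Analysis: normalized, Hill fit.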
PI4K2A inh: inhibitors of human PI4K2A | Q9BTU6 | purified PI4K2A, ADP-Glo luminescence, 1 h; hits give low values | activity change, negative = inhibition, % at 76.9 µM | actives 0.13% (n = 420,000) | AID 1346378; in the data active means activity change below about -50%; inconclusive means mostly about -30% to -49%;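 further: -100% = wells without enzyme as full effect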
Target sequence (Q9BTU6 whole entry, looked up): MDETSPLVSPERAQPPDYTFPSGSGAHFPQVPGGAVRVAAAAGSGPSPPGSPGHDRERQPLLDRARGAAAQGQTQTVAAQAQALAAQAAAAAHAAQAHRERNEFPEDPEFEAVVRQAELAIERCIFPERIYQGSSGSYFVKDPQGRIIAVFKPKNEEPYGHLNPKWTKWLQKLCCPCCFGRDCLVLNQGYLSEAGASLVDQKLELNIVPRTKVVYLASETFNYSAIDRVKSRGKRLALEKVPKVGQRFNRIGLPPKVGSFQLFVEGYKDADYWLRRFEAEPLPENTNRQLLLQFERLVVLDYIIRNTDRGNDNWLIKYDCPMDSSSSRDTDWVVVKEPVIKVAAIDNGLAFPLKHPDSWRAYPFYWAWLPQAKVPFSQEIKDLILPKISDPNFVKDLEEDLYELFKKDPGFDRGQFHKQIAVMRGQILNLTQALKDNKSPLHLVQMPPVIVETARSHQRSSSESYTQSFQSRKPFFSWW
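Compounds are screened against recombinant PI4K2A using PI as substrate and ATP, the latter dispensed at 300 microM. Reactions run one hour at ambient temperature before ADP-Glo detection; full inhibition defined by wells lacking enzyme.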
* = called active by the depositor; ? = inconclusive; nt = no result given; [ ] = another dose, or the depositor's remark. Unless noted, the call rests on the fitted dose curve; in most records, active means well fitted inhibition curve with a large enough effect; inconclusive means small, poorly fitted or top-dose-only effect, or another doubt; inactive means no such curve, though single readings can be large or run the other way.

SMILES	PI5P4K alpha inh	POLH inh	Pol kappa inh	Pol iota inh	Pol beta inh	PI4K2A inh
O=C(CSc1nc(O)cc(=O)n1-c1ccccc1)NCc1ccccc1	nt	-5%	-26%	40µM*	3%	3
O=[N+]([O-])c1ccc(O/N=[N+](\[O-])N2CCN(c3ccccc3)CC2)c([N+](=O)[O-])c1	nt	nt	-22%	?	nt	nt
CCOc1ccc(/C=C/C(=O)c2ccccc2)cc1	-30	-13%	-2%	-3%	0%	?
C#CCOCCOCCOCCNc1nc(N2CCN(C(=O)CCCCCCCCCCNC(=O)[C@H](CO)n3cc(CCCSC)nn3)CC2)nc(N2CCN(C(=O)CCCCCCCCCCNC(=O)[C@H](CCCN=C(N)N)n3cc(C[C@@H](C)CC)nn3)CC2)n1	-79*	?	-16%	?	nt	2
CCCn1nnc(NC(=O)/C=C/c2ccco2)n1	-16	-10%	-4%	9%	-14%	-6
CC(=O)Nc1ccc(S(=O)(=O)NCCc2cn3ccsc3n2)cc1	nt	7%	-11%[60.1 µM]	-14%	-24%	-1
COCCOC(=O)N1CCN(/[N+]([O-])=N/Oc2ccc([N+](=O)[O-])cc2[N+](=O)[O-])CC1	nt	nt	7%	-9%	nt	nt
O=C(COC(=O)/C=C/c1ccc(F)cc1)Nc1ccc(Cl)cn1	-2	2%	-4%	89%	3%	-19
CCCCCCCCCCCCCCCC[N+](C)(C)CC	-63*	89µM*	-7%	19%	nt	1
CN(Cc1ccccc1)C(=O)COC(=O)/C=C/c1ccco1	?	?	?	?	14µM*	-2
COc1cc2c(NC3CCN(C(C)C)CC3)nc(N3CCCN(C)CC3)nc2cc1OCCCN1CCCC1	nt	nt	-34%	?	nt	nt
C(=NNc1nnn(Cc2ccccc2)n1)c1ccccc1	-2	-3%	nt	nt	nt	4
Cc1ccc2nc(-c3ccc(NC(=O)CSc4nnc(-c5cccc(Cl)c5)n4Cc4ccco4)cc3)sc2c1	nt	nt	nt	nt	nt	-23
Cc1ccc(NC(=O)CSc2ncc(S(=O)(=O)c3ccc(C(C)C)cc3)c(=O)[nH]2)cc1C	nt	?	-13%	?	20µM*	6
Clc1ccc(-c2nnc3sc(-c4ccc(Br)o4)nn23)cc1	-15	?	-16%	89µM*	0%	5
Cc1cccc2sc(N(Cc3cccnc3)C(=O)COc3ccccc3)nc12	nt	-2%	-9%[60.1 µM]	-9%	-11%	-2
O=C1N=c2ccccc2=C1c1sc(NS(=O)(=O)c2ccccc2)nc1O	-61*	-31%	-7%	?	6%	0
CCCN(CCC)Cc1c(C(=O)N/N=C/c2c[nH]c3ccccc23)nnn1-c1nonc1N	-63*	-16%	-19%	1%	-15%	-4
Cc1cc2oc(C(=O)Nc3ccc(S(=O)(=O)Nc4onc(C)c4C)cc3)cc(=O)c2cc1C	nt	79µM*	0%	?	-4%	1
c1ccc2c(c1)OCC(c1nn3c(Cn4nnc5ccccc54)nnc3s1)O2 (stereo not drawn)	nt	?	?	50µM*	?	7
COc1ccc2c(c1)c(=O)oc1cc3oc(C)c(C)c3cc12	nt	nt	nt	nt	25µM*	nt
CCN(C(=O)CSc1nnc(-c2cc(OC)c(OC)c(OC)c2)o1)c1ccccc1	nt	2%	?	?	10µM*	-1
c1ccc(Nc2nc(-c3ccccc3)c(-c3ccccc3)s2)cc1	nt	nt	3%	17%	nt	nt
CCc1ccccc1NS(=O)(=O)c1ccc2[nH]cc(C(=O)NC3CCCC3)c(=O)c2c1	1	?	-22%	?	?	0
O=C(NCCSc1ccc(Br)cc1)c1ccc2nc[nH]c2c1	?	22µM*	-37%	20µM*	40µM*	-3
SMILES	PI5P4K alpha inh	POLH inh	Pol kappa inh	Pol iota inh	Pol beta inh	PI4K2A inh
O=C(c1ccccc1)N1CC[C@H]2[C@H](CCCN2Cc2cc(F)cc(F)c2)C1	nt	nt	nt	nt	nt	-1
COc1ccc(Cc2nnc(SCC(=O)NC3(C#N)CCCCC3)n2N)cc1	-1	-7%	-9%	22%	nt	-2
Oc1cccc(C=Nc2cccc3ccccc23)c1O	-90*	-16%	35µM*	11µM*	8.9µM*	-30
COc1ccccc1CNC(=O)NC1CCN(CC(=O)Nc2ccc3c(c2)OCCO3)CC1	nt	nt	nt	nt	nt	-1
O=C(CSc1cccc(C(F)(F)F)c1)NC(=O)NCc1ccco1	nt	-25%	?	?	?	-7
Cc1ccc2[nH]c(C)c(CCNC(=O)c3cc4cc(Br)ccc4oc3=O)c2c1	nt	6%	-8%	2%	6%	-2
CCCCCN1CC(O)=C(c2nc3ccccc3[nH]2)C1=N	2	6%	-8%	67%	32µM*	-3
O=C(N/N=C/c1ccncc1)c1cc2c(ccc3ccccc32)o1	-2	?	-2%	9%	1%	-8
Clc1cccc(Nc2ncnc3ccc(Br)cc23)c1	nt	-16%	-19%	100µM*	7%	-2
COc1ccccc1CCNC(=O)c1ccc2nc[nH]c2c1	-26	?	-11%	1%	45µM*	-3
O=C(CN1CCOCC1)NCc1ccc(F)cc1	0	-9%	-1%	6%	14%	-2
O=C(N1CCOCC1)N1CCN(c2ccccc2F)CC1	-2	-28%	-6%	?	30%	-62*
Cc1cccc(-c2nnn3c2nc(NCCc2ccc(S(N)(=O)=O)cc2)c2ccccc23)c1	0	?	0%	?	10µM*	9

Screening data as filed in PubChem BioAssay.
